# pKd: −log10 of the molar value.
# Key:
# [1] = test system: SRPK3
# [2] = test system: VRK2
# [3] = test system: T1, TAK1
# T1 construct: gene MAP3K7
# [4] = test system: TAOK1
# [5] = test system: TAOK3
# [6] = test system: TBK1
# [7] = test system: TESK1
# [8] = test system: TXK
# [9] = test system: TGFBR1
# [10] = test system: TIE1
# [11] = test system: TLK2
# [12] = test system: TNK2
# [13] = test system: TYRO3
# [14] = test system: TYK2(JH2domain-pseudokinase)
# [15] = test system: ULK3
# [16] = test system: T2, VEGFR2
# T2 construct: gene KDR
# [17] = test system: WNK4
# 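Also: kd values determined as follow-up on hits from a single-replicate KINOMEscan panel screen.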
structure (smiles),measurement,setting,value
CN1C(=O)C(Nc2cc(Cl)c(O)c(Cl)c2)=C(c2ccc(Cl)cc2)C1=O [SB-404321],pKd,[1],< 5.00
same,pKd,[2],< 5.00
CCn1c(-c2ccoc2)nc2cnccc21 [SB-733887],pKd,[3],< 5.00
Cc1nnc(-c2ccc3ncn(-c4ccc(S(C)=O)cc4)c3c2)o1 (stereo not shown),pKd,[4],< 5.00
same,pKd,[5],< 5.00
COc1ccc(-c2cc3c(C)nc(N)nc3n([C@H]3CC[C@H](O)CC3)c2=O)cn1,pKd,[6],< 5.00
O=C(NCCNc1ccnc(Nc2ccc(F)cc2)n1)Nc1ccc2c(c1)OCO2 [GSK1379882],pKd,[7],< 5.00
same,pKd,[8],< 5.00
Cc1cc(Nc2nc(-c3cccc(C)n3)nc3ccccc23)ccn1 [GW872411],pKd,[9],6.57
COc1cc2ncn(-c3cc(OCc4ccncc4)c(C(N)=O)s3)c2cc1OC [GSK336313],pKd,[10],< 5.00
O=C1NC(=O)C(c2ccccc2)=C1Nc1cccc(O)c1 [SB-390534],pKd,[11],5.62
CCCC(=O)Nc1n[nH]c2ncc(-c3cccc4ccccc34)cc12 [SB-642057],pKd,[11],< 5.00
COc1cc(OC)cc(-c2cc3cnc(N)nc3nc2NC(=O)NC(C)(C)C)c1,pKd,[12],< 5.00
same,pKd,[13],< 5.00
CN(C)c1cc(-c2ccc3c(N)n[nH]c3c2)nc(N)n1 [GSK2219329],pKd,[8],< 5.00
Nc1n[nH]c2ncc(-c3ccccc3)cc12 [SB-517081],pKd,[14],6.02
COc1ccc(-c2coc3ccc(-c4nnc(SCc5cccc(C#N)c5)o4)cc23)cc1,pKd,[15],< 5.00
COc1cc2nccc(Nc3ccc(OCc4ccc(NC(C)=O)cc4)cc3)c2cc1OC.Cl [GW440135],pKd,[16],7.28
OCCCNc1nccc(-c2c(-c3cccc(C(F)(F)F)c3)nn3cc(C(F)(F)F)ccc23)n1 [GW630813],pKd,[17],< 5.00

# — publication PMC5540273 (PLoS ONE, 2017)
